Compound activity from PubChem BioAssay.
This is a sample that favours compounds with a hit; in the whole collection about 21% have one here.
Pf growth 48h – inhibits P. falciparum growth in the first generation, 48 h | AID 504832 | Potency, µM (highest dose often 28.7 µM), most hits filed as inhibitors | 5.9% of 310,000 active | P. falciparum luciferase growth in erythrocytes, 48 h
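Compounds are pin-transferred into medium, infected erythrocytes (2% hematocrit, 0.1% parasitemia final) are added, and plates sit one parasite generation at 37 C in 5% CO2. Detection reagent is then added and luminescence measured.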
Cycloheximide cs – affects cycloheximide protein synthesis inhibition readout, counter-screen. max response, %. cell reporter, cycloheximide protein synthesis inhibition counterscreen. AID 2314. 12% of 300,000 active; in the data active means max response mostly above about 13%, no sharp cut-off; inactive means mostly below about 14%; further: read at 38.3 µM for the half of the compounds with a filed dose
Shiga toxin inh – inhibitors of Shiga toxin in Vero cells | Vero cells, Shiga toxin protein synthesis inhibition reporter | inhibition, % at 38.7 µM | 9.2% of 290,000 active; in the data active means inhibition mostly above about 28%, no sharp cut-off; inactive means mostly below about 43%
Pf growth 96h – inhibits malaria parasite growth, 96 h; AID 504834; P. falciparum luciferase reporter growth, 96 h; 6.9% of 320,000 active; Potency, µM (doses to about 28.7 µM), hits mostly inhibitors
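Readout is luminescence from an integrated firefly luciferase in P. falciparum. Red cells, 2% hematocrit and 0.05% parasitemia final, were cultured with compound through two parasite generations (96 hours) at 37 C, 5% CO2.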
NS1 function inh – blocks influenza NS1 protein function; Potency, µM (doses to about 46.1 µM); 0.4% of 270,000 active; calls by dose curve; further: actives are rising curves; nearly all actives have a fitted effect of over 50% in size
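OD600 was taken as the measure of yeast growth restored by compound in an NS1-expressing S. cerevisiae strain. Cells had been washed out of glucose medium and diluted 1:100 into galactose -URA medium, pH 6.0.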
Hits are given with their value; - = inactive; ? = inconclusive; . = not tested or not shown; [ ] = dose if it differs, or a comment. Unless noted, the call rests on the fitted dose curve; in most records, active means well fitted inhibition curve with a large enough effect; inconclusive means small, poorly fitted or top-dose-only effect, or another doubt; inactive means no such curve, though single readings can be large or run the other way.

SMILES	Pf growth 48h	Cycloheximide cs	Shiga toxin inh	Pf growth 96h	NS1 function inh
CCn1c(SCC(=O)c2ccc(OC)cc2)nnc1C(C)NC(=O)c1ccc(OC)cc1 (stereo unspecified)	-	-	-	.	-
CCc1cc2c(NCCC(=O)O)ncnc2s1	-	-	-	11.7µM	-
Cc1nn2c(NCC(C)C)c3c(nc2c1-c1ccccc1)CCC3	?	-	-	?	-
Cc1oc2c(CN3CCOCC3)c(O)ccc2c(=O)c1-c1ccccc1	-	-	-	?	-
COc1ccc(C(=O)NCc2nnc(SCC(=O)Nc3cc(C)cc(C)c3)o2)cc1OC	-	-	-	-	-
CCCCN(C)CCNC(=S)Nc1ccc2nc(N3CCN(CC)CC3)cc(C)c2c1	2.3µM	-	-	?	-
C=Cc1ccc2c(c1)N(C)C(=C)S2	?	-	-	?	?
O=C(COC(=O)c1cccc(S(=O)(=O)N2CCc3ccccc32)c1)Nc1ccc(Cl)cn1	-	-	-	-	-
CC(=O)c1cnc(-c2cccc(Cl)c2)s1	-	-	-	-	-
CCN1C(=O)c2ccc(C(=O)Nc3ncc(C)s3)cc2C1=O	-	51	56	-	-
CCOC(=O)c1cccc(Nc2nc(-c3cccnc3)nc3ccccc23)c1	13.1µM	-	-	8.28µM	-
CC1(c2ccc(OC(F)F)cc2)NC(=O)N(CC(=O)Nc2ccc(OC(F)F)cc2)C1=O (stereo unspecified)	-	-	-	-	-
CCOc1ccc(Cl)cc1CN1CCOCC1	.	-	-	-	-
COc1ccc(C(=O)N2c3ccccc3C=CC2C#N)cc1 (stereo unspecified)	-	-	-	-	-
C/C(CC(=O)Nc1ccc(OCc2ccccc2)cc1)=N\NC(=O)C(=O)Nc1cccc(C)c1	-	28	-	?	-
Cc1cc(C)cc(-n2c(SC(C)C(=O)NCc3ccc4c(c3)OCO4)nc3ccccc3c2=O)c1 (stereo unspecified)	13µM	-	-	-	-
COc1ccc(OC)c(-c2c3cc(O)c(=O)cc-3oc3cc(O)c(O)cc23)c1	10.4µM	-	-	-	?
Cc1ccc(Cn2ccsc2=NC(=O)COC(=O)c2ccc(NC(=O)CC#N)cc2)cc1	13µM	.	.	10µM	.
CCC(=O)NC(=S)NNC(=O)COc1ccc(Br)cc1	?	-	-	-	-
Cc1ccc(-n2nc(C)c(C(=O)N3CCN(C(=O)c4ccco4)CC3)c2-n2cccc2)cc1	?	-	-	-	-
Cn1ncc(Br)c1C(=O)N/N=C/c1cccc(OC2CSC2)c1	-	-	26	-	-
CCC(C(=O)OCC(=O)Nc1ccc(F)cc1)c1ccccc1 (stereo unspecified)	-	.	.	-	.
N#Cc1c(-c2cccs2)cc(-c2ccccn2)nc1N	-	-	-	9.3µM	-
CCN(CCS(=O)(=O)c1ccc(Cl)cc1)C(=O)Nc1ccccc1	?	-	-	-	-
COc1ccc(CCC(=O)Nc2cc(Cl)ccc2OC)cc1	.	-	-	?	-
SMILES	Pf growth 48h	Cycloheximide cs	Shiga toxin inh	Pf growth 96h	NS1 function inh
Cc1nc(-c2ccccn2)sc1C(=O)O	-	-	-	-	.
C[C@H]1C(=O)N(S(=O)(=O)c2ccccc2[N+](=O)[O-])[C@H]1c1ccc(-c2ccccc2)cc1	.	-	-	.	.
CCOc1ccc(OCC)c(NC(=O)CN2CCN(CC(=O)NC(C)C)CC2)c1	-	-	-	13.1µM	-
O=C(CSc1nc2ccccc2c(=O)n1-c1ccccc1)NCc1ccco1	-	42	-	-	-
COc1cc2cnc(-c3ccccc3)c(-c3ccc(C#N)cc3)c2cc1OC	2.3µM	.	.	?	.
OCCC1CN(Cc2cccn2-c2cccnc2)CCN1C1CCCCC1 (stereo unspecified)	-	-	-	?	-
CC(C)[C@H](NC(=O)[C@@H]1CSC2c3ccccc3C(=O)N21)C(=O)NC1CCCC1 (stereo partly specified)	-	-	-	-	-
CCCc1cc(C(=O)Nc2cccc(Cl)c2)no1	-	23	82	-	-
CC(Oc1ccc(Cl)cc1)C(=O)Nc1nccs1 (stereo unspecified)	4.1µM	17	56	.	-
O=CNn1cnc2c(oc3nc(-c4ccccc4)cc(-c4ccco4)c32)c1=O	-	-	-	-	.
CCOc1cc(/C=C2/SC(=S)N(Cc3ccccc3)C2=O)ccc1O	?	16.4	41.7	-	?
O=C(O)c1ccc(N/N=C/c2ccnc3ccccc23)cc1	-	40.9	90.7	-	-
CNC(=O)c1ccccc1NC(=O)c1cccc(S(=O)(=O)N2CCCCC2)c1	?	-	-	2.94µM	.
CC1CN(C(=O)CSc2nnc(NC(=O)NC(C)(C)C)s2)CC(C)O1 (stereo unspecified)	-	.	.	-	.
O=C(COc1ccccc1)N(Cc1cccc(F)c1)C1CCS(=O)(=O)C1 (stereo unspecified)	?	-	-	?	-
CC(C)c1ccccc1NC(=O)c1ccccc1NC(=O)C1CCCCC1	11.7µM	-	-	-	-
COc1ccc(CN2CCCC(C(=O)N3CCc4ccccc4C3)C2)cc1OC (stereo unspecified)	-	-	-	?	-
CCNc1nc(NCC)n2c(SCC(=O)Nc3ccccc3)nnc2n1	-	-	-	?	-
Cc1ccc2c(CN(C)Cc3cccc(F)c3)cc(=O)oc2c1	-	30	88	-	-
Cc1ccc(NC(=S)NNC(C)(C)C)cc1	13µM	34	41	5.9µM	-
COc1cccc(N2CCN(C(=O)c3cc4c(OC)c(OC)c(OC)cc4[nH]3)CC2)c1	.	-	-	7.38µM	-
O=C(CCCOc1ccccc1)Nc1ncccn1	-	31.5	37.6	-	-
O=S(=O)(c1ccc(F)cc1)n1cnc2ccccc21	-	-	-	?	-
CC(=O)OCC(=O)N1N=C(c2ccc3ccccc3c2)CC1c1ccccc1 (stereo unspecified)	-	33	-	-	.
CC(=O)N1c2ccc(S(=O)(=O)NCCC(=O)Nc3ccc(F)cc3C)cc2CC1C (stereo unspecified)	-	-	-	?	-
SMILES	Pf growth 48h	Cycloheximide cs	Shiga toxin inh	Pf growth 96h	NS1 function inh
CCOc1ccc(S(=O)(=O)NN2Cc3ccccc3C2=N)cc1	-	-	-	-	-
COc1ccc(N2C(=O)C3C(C2=O)C(C(=O)c2ccc(Cl)cc2)N2CCCC32)cc1 (stereo unspecified)	?	34	90	?	-
Cc1ccc(CN(C(=O)Cn2nnc3ccccc32)C(C(=O)NCc2ccco2)c2ccc(C)o2)cc1 (stereo unspecified)	?	16.0	42.2	?	-
NCCCCCC(=O)N/N=C/c1coc2ccccc2c1=O	-	-	-	-	-
CC(NC(=O)c1ccccc1SCC(=O)N1CCCC1)c1ccc(F)cc1 (stereo unspecified)	-	-	-	?	-
Cc1ccc(-c2noc(C3CCCN(S(=O)(=O)c4ccc5ccccc5c4)C3)n2)o1 (stereo unspecified)	.	-	-	?	-
CC(CCc1ccccc1)NC(=O)c1ccccc1C(=O)O (stereo unspecified)	-	-	-	-	-
CCOc1ccc(-n2nnnc2SCC(=O)c2ccccc2)cc1	-	-	-	-[5.75 µM]	-
COc1cccc(C2=CC(c3cc(OC)ccc3OC)n3nnnc3N2)c1 (stereo unspecified)	-	-	-	?	-
CC/C(=C(\c1ccc(O)cc1)c1ccc(OCCN(C)C)cc1)c1ccccc1	.	-	-	.	-
O=C(NCc1ccccc1)c1ccc(Oc2ccc(C(=O)NCc3ccccc3)cc2)cc1	.	-	-	?	-
O=C(Nc1cccc(-c2cn3cccnc3n2)c1)c1ccc(Br)o1	-	-	-	-	-
